Compound activity deposited in PubChem by National Center for Advancing Translational Sciences (NCATS).
GPR32 ag: GPR32 (DRV1) agonism, beta-arrestin recruitment; O75388; CHO-K1 GPR32 beta-arrestin PathHunter luminescence, 90 min; zero percent set by DMSO-only wells; activation, % at 76.9 µM; actives 2.5% (n = 48,000); AID 1346428;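 active = activation of at least 60% and not above a set upper limit, about 1 call in 100 departs from these limits; inconclusive = activation of 40% to 60%, or above that upper limit; inactive = activation under 40%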; note: 0% is about no effect
Target sequence (O75388 whole entry, looked up): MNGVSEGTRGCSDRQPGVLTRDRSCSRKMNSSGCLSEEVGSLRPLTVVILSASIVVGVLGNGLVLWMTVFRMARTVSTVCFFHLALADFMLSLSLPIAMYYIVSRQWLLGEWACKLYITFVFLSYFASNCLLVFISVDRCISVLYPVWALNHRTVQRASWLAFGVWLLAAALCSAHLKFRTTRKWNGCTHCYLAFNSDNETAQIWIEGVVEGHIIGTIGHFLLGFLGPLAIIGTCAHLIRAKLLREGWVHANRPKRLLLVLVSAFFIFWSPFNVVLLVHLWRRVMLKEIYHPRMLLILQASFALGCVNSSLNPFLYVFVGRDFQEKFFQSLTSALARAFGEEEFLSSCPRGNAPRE
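Step 1: seed CHO-K1 GPR32 beta-arrestin cells, 2,500/well, overnight at 37 °C. Step 2: add compounds, 90 min at 37 °C. Step 3: detection reagent, 1 h ambient, then luminescence.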
HTT-AS act: HTT-AS promoter activation | AID 1508624 | Potency, µM (doses to about 57.5 µM), inactives show top-dose activity change, positive = activation, usual class: activators | HEK293 HTT-AS promoter firefly luciferase reporter, 24 h; response scale: percent change from vehicle, -100% = no light | actives 0.24% (n = 48,000); note: potency is the fitted concentration of half-maximal effect; nearly all actives have a fitted effect of over 55% in size
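HEK293 luciferase promoter-reporter cells (2,500/well) plated 24 h, then compounds added at up to 57.5 uM final for 24 h at 37 °C. Firefly luminescence by Dual-Glo, normalized to vehicle (0%) and zero RLU (-100%).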
GALC G270D up: raises human GALC G270D mutant activity in cells. AID 1159614. P54803. 145M-Twi-hGALC-G270D cells (Twitcher mouse brain line with human GALC G270D), HMU-beta-Gal fluorescence, 48 h. Potency, µM (top dose mostly 57.5 µM), actives largely listed as activators. actives 0.1% (n = 45,000); note: potency is the fitted concentration of half-maximal effect; 0% is about no effect; nearly all actives have a fitted effect of over 65% in size
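Brain-derived Twitcher mouse 145M-Twi cells stably expressing human GALC-G270D or wild-type GALC, treated live, then residual GALC activity read by fluorescence of HMU-b-Gal substrate (0.1 mM final) in citrate-phosphate buffer pH 5.2 with sodium taurocholate. Signal increase indicates enhancement.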
FH mod: Identification of activators of human fumarate hydratase by quantitative high-throughput screening | FH coupled MDH/diaphorase resazurin fluorescence, 15 min | actives 0.22% (n = 54,000) | Potency, µM (titrated, usually from 79.9 µM), inactives show at the highest dose activity change, negative = inhibition, actives largely listed as inhibitors; note: potency is the fitted concentration of half-maximal effect; % is set by controls: 0 for no effect and ±100 for the full control effect; the screen sought activators but most active calls are inhibition curves; nearly all actives have a fitted effect of over 45% in size
NTMT1 inh: inhibitors of human N-terminal methyltransferase NTMT1; NTMT1 MTase-Glo SAH luminescence, purified enzyme; Potency, µM (doses to about 114 µM), inactives show at the highest dose activity change, negative = inhibition, actives largely listed as inhibitors; actives 2.5% (n = 59,000); AID 1645870;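 note: potency is the fitted concentration of half-maximal effect; plate controls were DMSO vehicle for no effect and no enzyme for full effect; nearly all actives have a fitted effect of over 65% in size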
Target sequence (Q9BV86 whole entry, looked up): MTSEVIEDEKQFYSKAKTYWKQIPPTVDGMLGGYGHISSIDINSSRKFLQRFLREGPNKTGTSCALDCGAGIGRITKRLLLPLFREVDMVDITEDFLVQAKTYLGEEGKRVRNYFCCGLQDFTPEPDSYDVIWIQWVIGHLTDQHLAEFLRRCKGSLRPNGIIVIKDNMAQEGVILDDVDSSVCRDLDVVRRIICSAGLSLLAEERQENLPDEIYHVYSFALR
HTT promoter inh: HTT promoter inhibition | Potency, µM (titrated, usually from 57.5 µM), inactives show at the highest dose activity change, negative = inhibition, usual class: inhibitors | actives 0.93% (n = 48,000) | HEK293 HTT promoter firefly luciferase reporter, 24 h; note: potency is the fitted concentration of half-maximal effect; nearly all actives have a fitted effect of over 50% in size
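HEK293 Fluc reporter, 2,500 cells/well, 24 h pre-culture; cpds up to 57.5 uM final, 24 h 37 degrees C; Dual-Glo, 10 min RT; normalized vehicle = 0%, zero RLU = -100%.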
Starred values were filed as active, the others as inactive; ! = repeats disagree; [ ] = dose if it differs, or a comment. In the library only some 4.7% were active in any assay of this set; here they are far more common. Unless noted, calls come from the whole dose curve; as a rule, active = well fitted curve in the direction sought with a large enough effect; inconclusive = small, poorly fitted or top-dose-only effect, or another doubt; inactive = no such curve, though single readings can be large; an effect the other way counts as inactive or inconclusive.

How did COc1cccc(C(=O)Nc2ccc(-n3nncc3-c3ccccc3)cc2)c1OC do in these assays?
GPR32 ag: -17; HTT-AS act: -13%; GALC G270D up: inactive; FH mod: 10%; NTMT1 inh: 56µM*; HTT promoter inh: -34%

What do the screens show for `Cc1cccn2c(=O)c3cc(C(=O)NCC(C)C)sc3nc12`?
GPR32 ag: 3; HTT-AS act: -7%; GALC G270D up: 4µM*; FH mod: -13%; NTMT1 inh: -19%; HTT promoter inh: 18%

What do the screens show for `CCc1c(C)nc2nncn2c1NCc1ccc(Cl)cc1`?
GPR32 ag: 66*; HTT-AS act: -44%; GALC G270D up: inactive; FH mod: -1%; NTMT1 inh: 2%; HTT promoter inh: inconclusive

How did CN1CCc2cccc3c2[C@H]1Cc1ccc(O)c(O)c1-3 do in these assays?
GPR32 ag: -14; HTT-AS act: -2%; GALC G270D up: inactive; FH mod: inconclusive; NTMT1 inh: 22µM*; HTT promoter inh: -3%

How did CC(C)(C)c1ccc(/C=C/C(=O)Nc2ccc(S(N)(=O)=O)cc2)cc1 do in these assays?
GPR32 ag: 94*; HTT-AS act: -41%; GALC G270D up: inactive; FH mod: 3%; NTMT1 inh: 6%; HTT promoter inh: inconclusive

Results for COc1ccc(Br)cc1S(=O)(=O)Nc1cc(-c2cn3ccccc3n2)ccc1C ?
GPR32 ag: 9; HTT-AS act: -24%; GALC G270D up: inactive; FH mod: -9%; NTMT1 inh: -1%; HTT promoter inh: inconclusive

How did Cc1ccc2nc(SCc3nc(-c4ccc(Cl)cc4)no3)[nH]c2c1 do in these assays?
GPR32 ag: 18; HTT-AS act: -26%; GALC G270D up: inactive; FH mod: inconclusive; NTMT1 inh: inconclusive; HTT promoter inh: -16%

What do the screens show for `CCOc1ccc(CCNC(=O)c2cc3sccc3n2Cc2ccc(F)cc2F)cc1OCC`?
NTMT1 inh: 18%

How did Cn1c(=O)cc(N2CCCC(N)C2)n(Cc2cc(F)ccc2C#N)c1=O (stereo not given) do in these assays?
FH mod: -1%; NTMT1 inh: -5%[57.5 µM]

How did CCOc1ccc(CNCc2c(C(=O)O)n(Cc3ccc(C)cc3)c3cc(C)ccc23)cc1 do in these assays?
GPR32 ag: 64*; HTT-AS act: -42%; GALC G270D up: inactive; FH mod: inconclusive; NTMT1 inh: 16%; HTT promoter inh: inconclusive

What do the screens show for `CCCCC1C(=O)N(c2ccccc2)N(c2ccc(O)cc2)C1=O` (stereo not given)?
GPR32 ag: 109*; HTT-AS act: -87%; GALC G270D up: inactive; FH mod: inconclusive; NTMT1 inh: inconclusive; HTT promoter inh: inconclusive

Results for O=C(NCCO)c1ccc(-c2nnc(Nc3ccc(OC(F)(F)Cl)cc3)c3ccccc23)cc1 ?
GPR32 ag: 66*; HTT-AS act: -49%; GALC G270D up: inactive; FH mod: inconclusive; NTMT1 inh: 9%; HTT promoter inh: inconclusive

Results for COc1ccc(C(=O)Nc2ccc3oc(-c4cc(Cl)ccc4Cl)nc3c2)cc1Br ?
GPR32 ag: 1; HTT-AS act: -5%; GALC G270D up: inactive; FH mod: -3%; NTMT1 inh: 79µM*; HTT promoter inh: 6%

How did CCOC(=O)c1csc(Nc2ccc(Cl)cc2)n1 do in these assays?
FH mod: 2%; NTMT1 inh: -21%[57.5 µM]

How did CC(=O)N1c2ccc(S(=O)(=O)NCC3CCC(C(=O)Nc4cccc(F)c4)CC3)cc2CC1C (stereo not given) do in these assays?
GPR32 ag: 64*; HTT-AS act: -52%; GALC G270D up: inactive; FH mod: -23%; NTMT1 inh: 5%; HTT promoter inh: inconclusive

Results for Cc1ccc(NC(=O)CSc2nnc3[nH]c(=O)cc(-c4ccccc4)n23)cc1Cl ?
GPR32 ag: -9; HTT-AS act: 14µM*; GALC G270D up: inactive; FH mod: -25%; NTMT1 inh: -5%; HTT promoter inh: 55%

Results for CC(=O)Nc1sc2c(c1-c1cccc3[nH]ncc13)CCNC2 ?
NTMT1 inh: 8%[57.5 µM]

How did Fc1ccccc1Cc1cn2cc(-c3ccc(Cl)cc3)nc2s1 do in these assays?
GPR32 ag: 68*; HTT-AS act: inconclusive; GALC G270D up: inactive; FH mod: 0%; NTMT1 inh: 4%; HTT promoter inh: 3%

What do the screens show for `O=C(NCc1cccc(O)c1)Nc1nc(-c2ccncc2)cs1`?
FH mod: 5%; NTMT1 inh: 2%[57.5 µM]

How did CC(=O)C1=C(c2ccc(Cl)c(Cl)c2)N(C(C)=O)n2cnnc2S1 do in these assays?
GPR32 ag: 2; HTT-AS act: -83%; GALC G270D up: inactive; FH mod: inconclusive; NTMT1 inh: 56µM*; HTT promoter inh: inconclusive

What do the screens show for `CCOC(=O)N1CCc2c(sc(NCc3ccc(N(CC)CC)cc3)c2C(=O)Nc2cc(OC)ccc2OC)C1`?
GPR32 ag: -5; HTT-AS act: -39%; GALC G270D up: inactive; FH mod: -17%; NTMT1 inh: 9%; HTT promoter inh: inconclusive

How did COc1ccc(Nc2cc(C)c3cc(NC(=O)COc4cccc(C)c4)ccc3n2)cc1 do in these assays?
GPR32 ag: 72*; HTT-AS act: -40%; GALC G270D up: inactive; FH mod: -24%; NTMT1 inh: 17%; HTT promoter inh: inconclusive

Results for Cc1ccn2c(Nc3ccccc3C)c(-c3ccccn3)nc2c1 ?
GPR32 ag: -95; HTT-AS act: -46%; GALC G270D up: inactive; FH mod: inconclusive; NTMT1 inh: 2%; HTT promoter inh: inconclusive

Results for NC1=NC2(c3cc(NC(=O)c4ccc(F)cn4)ccc3F)COCC2CS1 (stereo not given) ?
FH mod: 11%; NTMT1 inh: 2%[57.5 µM]

What do the screens show for `Cc1ccc(-n2nc(C)c(C(=O)NCCCN3CCN(c4ccc(F)cc4)CC3)c2-n2cccc2)cc1`?
GPR32 ag: inconclusive; HTT-AS act: -53%; GALC G270D up: inactive; FH mod: -12%; NTMT1 inh: 6%; HTT promoter inh: inconclusive
